Most compounds without a hit are left out; they make up all but 8.7% or so of the library.
12-LOX inh – inhibitors of human 12S-lipoxygenase ALOX12; P18054; purified 12hLO, xylenol orange hydroperoxide absorbance; Potency, µM (series often up to 108 µM), inactives show top-dose activity change, negative = inhibition, usual class: inhibitors; hit rate 1.1% among 580,000; AID 1671190; further: on the % scale 0 is the no-effect control and ±100 the full control effect
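Purified human 12hLO (150 nM final) in 25 mM Hepes, 0.01% Triton X-100, pH 7.0 was preincubated 15 min at room temperature with compound. Then 40 uM arachidonic acid was added, 30 min. Hydroperoxide was read by Fe-XO absorbance ratio 573/405 nm.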
JMJD2A Tudor inh – JMJD2A Tudor domain (human) inhibition; O75164; AlphaScreen JMJD2A-Tudor / H3K4me3 peptide binding; Potency, µM (highest dose often 114 µM), without a hit: at the highest dose activity change, negative = inhibition, most hits filed as inhibitors; hit rate 4.4% among 390,000; AID 504339; further: on the % scale 0 is the no-effect control and ±100 the full control effect; nearly all actives have a fitted effect of over 50% in size
Sfp inh – inhibitors of Bacillus subtilis Sfp phosphopantetheinyl transferase | Q9F4F7 | Biochemical Sfp PPTase activity, qHTS | Potency, µM, for the others: largest response in the series, negative = inhibition, most hits filed as inhibitors | hit rate 3.5% among 310,000 | AID 1490;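 further: the enzyme is Sfp with the accession as filed and its product quenches rhodamine fluorescence; 0% = enzyme reaction without inhibitor and -100% = no enzyme wells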
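Fluorescence-quenching assay: 15 nM Sfp-PPTase preincubated 15 min at room temperature with compound, then 5 uM rhodamine-CoA and 12.5 uM BHQ-2-labelled YbbR peptide added. Fluorescence (ex 525/em 598 nm) read at start and after 30 min; difference gives rate.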
BAZ2B inh – inhibitors of human BAZ2B bromodomain; hit rate 4.4% among 360,000; Potency, µM (titrated, usually from 114 µM), without a hit: top-dose activity change, negative = inhibition, actives largely listed as inhibitors; AlphaScreen BAZ2B-H3K14Ac peptide displacement; further: on the % scale 0 is the no-effect control and ±100 the full control effect; nearly all actives have a fitted effect of over 60% in size
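Inhibition is scored as reduced AlphaScreen emission. The BAZ2B/b-H3(5-23)K14Ac complex (50 nM each) in PBS pH 7.4, 0.01% Tween-20 meets compound (up to 110 uM) for 30 min at RT before bead addition.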
G9a inh – G9a (human) methyltransferase inhibition. Q96KQ7. G9a H3K9 monomethylation, AlphaScreen, 2 h. Potency, µM (series often up to 102 µM), for the others: at the highest dose activity, negative = inhibition, actives largely listed as inhibitors. hit rate 8.8% among 350,000; further: on the % scale 0 is the no-effect control and ±100 the full control effect; nearly all actives have a fitted effect of over 75% in size
Target sequence (Q96KQ7 913-1193 limits assumed): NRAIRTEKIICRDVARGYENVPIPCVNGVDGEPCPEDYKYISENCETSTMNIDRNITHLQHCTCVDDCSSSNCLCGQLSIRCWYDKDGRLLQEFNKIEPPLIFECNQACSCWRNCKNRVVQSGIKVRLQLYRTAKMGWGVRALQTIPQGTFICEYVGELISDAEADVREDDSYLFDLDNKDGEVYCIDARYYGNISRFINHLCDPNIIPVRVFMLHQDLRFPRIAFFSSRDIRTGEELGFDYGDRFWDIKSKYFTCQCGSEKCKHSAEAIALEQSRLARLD
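Using a bead-based AlphaScreen, monomethylated H3K9 product from 2 h room-temperature reactions (G9a 20 nM, peptide 500 nM, SAM 20 uM) was detected with 0.5 ug/mL rabbit anti-H3K9me1 antibody.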
HP1b chromo inh – HP1-beta chromodomain-methylated histone interaction inhibition; hit rate 0.56% among 390,000; AlphaScreen HP1-beta / biotin-H3K9me3 peptide binding; Potency, µM (titrated, usually from 114 µM), without a hit: at the top dose activity change, negative = inhibition, usual class: inhibitors; P83916; further: nearly all actives have a fitted effect of over 70% in size
Target sequence (P83916 whole entry, looked up): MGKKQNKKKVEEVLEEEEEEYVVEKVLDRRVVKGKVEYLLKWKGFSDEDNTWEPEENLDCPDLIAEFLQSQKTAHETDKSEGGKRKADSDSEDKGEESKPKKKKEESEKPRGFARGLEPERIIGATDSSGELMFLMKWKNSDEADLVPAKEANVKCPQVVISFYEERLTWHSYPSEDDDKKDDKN
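AlphaScreen: HP1-beta (50 nM) preformed 30 min with biotin-H3(1-18)K9me3 peptide (50 nM) in PBS pH 7.4, 0.01% Tween-20. Compound added for 30 min at RT, then streptavidin donor/nickel chelate acceptor beads (10 ug/mL) for 30 min.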
* hit, by the source's call; i = inactive; ? = inconclusive; nt = no result shown; [ ] = dose if it differs, or a comment. The call rests on the fitted dose curve; in most records, active means well fitted curve in the direction sought with a large enough effect; inconclusive means small, poorly fitted or top-dose-only effect, or another doubt; inactive means no such curve, though single readings can be large; an effect the other way counts as inactive or inconclusive. Potency means the concentration at half of the fitted maximal effect.

SMILES | 12-LOX inh | JMJD2A Tudor inh | Sfp inh | BAZ2B inh | G9a inh | HP1b chromo inh
CC(/C=N/n1c(-c2cc(C)[nH]n2)n[nH]c1=S)=C\c1ccccc1 | 0.9% | ? | ? | -36.7% | ? | 7.0%
COc1cccc(C(=O)NCc2nnc(SCC(=O)Nc3nccs3)n2-c2ccccc2)c1 | -5.5% | -7.0% | 18.5% | -3.7% | 5.5%[59 µM] | 30.3%
COC(=O)Cn1c(=O)n(CCc2ccccc2)c(=O)c2sc3c(c21)COC(C)(C)C3 | -19.0% | nt | nt | nt | nt | nt
CN(C)c1nc(N)c2ncc(=S)[nH]c2n1 | ? | 3.16µM* | 50.1µM* | -32.5% | 1.78µM* | 20.3%
CN1Cc2c(N3CCOCC3)nc3sc(C(=O)c4ccc(Br)cc4)c(N)c3c2CC1(C)C | ? | 44.7µM* | 44.7µM* | 35.5µM* | 44.7µM* | ?
COc1cccc2sc(NNC(=O)C3COc4ccccc4O3)nc12 (stereo not drawn) | -12.3% | -24.0% | 79.4µM* | nt | ? | 43.3%
O=C(NCCCN1CCOCC1)c1cc(-c2ccc(F)cc2)nc2ccccc12 | 4.8% | 9.1% | nt | -2.6% | 0.6%[12.7 µM] | 29.8%
CC1CCCN(c2ccc(C(=O)NCc3ccc4c(c3)OCO4)cc2[N+](=O)[O-])C1 (stereo not drawn) | 0.8% | ? | 3.4% | ? | 14.1µM* | ?
Cc1cc(C)c(NC(=O)CNC(=O)c2cc(C3CC3)nn2-c2ccccc2)c(C)c1 | 58.9% | -9.5% | nt | 12.8% | 9.8%[59 µM] | 16.3%
Cc1cccc(OCCC(=O)OCC(=O)Nc2c(C)nn(-c3ccccc3)c2C)c1 | nt | -6.9% | nt | -2.9% | 35.5µM* | 26.8%
CCOc1ccc(-n2c(C)cc(C(=O)CCl)c2C)cc1 | ? | ? | -1.0% | -22.5% | 44.7µM* | ?
Cc1ccc2cc(C(c3nnnn3C(C)(C)C)N3CCCCCC3)c(=O)[nH]c2c1 (stereo not drawn) | nt | -12.6% | ? | -24.8% | 7.94µM* | 23.5%
O=C1NCc2ccccc2CC12CCN(Cc1ccc(-c3ccccc3)cc1)C2 (stereo not drawn) | 39.8µM* | nt | nt | nt | nt | nt
CCCNC(=O)CSc1nc2ccsc2c(=O)n1C | 84.2% | nt | nt | nt | nt | nt
CC(C)Oc1ccc(C(=O)O)c(C(=O)O)c1 | -8.6% | 79.4µM* | -10.3% | -38.8% | -0.1% | 3.9%
Cc1n[nH]c(=O)c2c(NC(=O)CSc3ncccn3)oc(C)c12 | -12.3% | -11.7% | nt | 0.1% | 50.1µM* | 32.5%
CCN1C(=O)/C(=C\c2nc3ccccc3c(=O)n2-c2ccccc2)c2ccccc21 | ? | 44.7µM* | -3.4% | 50.1µM* | ? | -15.9%
O=C(Cc1cccs1)NNC(=S)NCc1ccco1 | i | -17.0% | 7.0% | -2.6% | 50.1µM* | 25.5%
CCCCNC(=O)CSc1cc(C(=O)NC2CC2)c2ccccc2n1 | 1.0% | nt | nt | nt | nt | nt
